Measured values: PubChem BioAssay (NCATS)
Unmarked numbers belong to inactive results. Inconclusive results are not listed. Activity calls are given as the source filed them.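 How the source made its calls, unless noted: active means compounds whose dose series gives a full or clear partial fitted curve of increased nuclear translocation; inconclusive means weak partial curve or effect only at the top dose; inactive means no dose-dependent translocation response.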

Columns and labels:
[1] = Stat Signaling Pathway (AID 446; active means well fitted curve in either direction with a large enough effect, not every such curve was filed as active;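 further: ME-180 cervical cancer cells given 40 pM IL-6 alongside compound; SIE-controlled beta-lactamase reporter measured as 460/530 nm FRET emission ratio; on the % scale 0 is the no-effect control and ±100 the full control effect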); details: ME-180 (cervical carcinoma) SIE beta-lactamase reporter, IL-6 stimulated, 5 h; at 17.2 µM (top of the series) unless noted
Procedure, shortened: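 IL-6/STAT signaling read in ME-180 cells via an SIE beta-lactamase reporter. Stimulus was 40 pM IL-6 (its AC50) for 5 hrs, so both activation and inhibition register.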

[2] = target: Glucocorticoid receptor (Homo sapiens) (UniProt P04150); test: GR-GFP Redistribution (AID 450); further: potency means the concentration at half of the fitted maximal effect
Sequence of Glucocorticoid receptor (Homo sapiens) (P04150 whole entry, looked up): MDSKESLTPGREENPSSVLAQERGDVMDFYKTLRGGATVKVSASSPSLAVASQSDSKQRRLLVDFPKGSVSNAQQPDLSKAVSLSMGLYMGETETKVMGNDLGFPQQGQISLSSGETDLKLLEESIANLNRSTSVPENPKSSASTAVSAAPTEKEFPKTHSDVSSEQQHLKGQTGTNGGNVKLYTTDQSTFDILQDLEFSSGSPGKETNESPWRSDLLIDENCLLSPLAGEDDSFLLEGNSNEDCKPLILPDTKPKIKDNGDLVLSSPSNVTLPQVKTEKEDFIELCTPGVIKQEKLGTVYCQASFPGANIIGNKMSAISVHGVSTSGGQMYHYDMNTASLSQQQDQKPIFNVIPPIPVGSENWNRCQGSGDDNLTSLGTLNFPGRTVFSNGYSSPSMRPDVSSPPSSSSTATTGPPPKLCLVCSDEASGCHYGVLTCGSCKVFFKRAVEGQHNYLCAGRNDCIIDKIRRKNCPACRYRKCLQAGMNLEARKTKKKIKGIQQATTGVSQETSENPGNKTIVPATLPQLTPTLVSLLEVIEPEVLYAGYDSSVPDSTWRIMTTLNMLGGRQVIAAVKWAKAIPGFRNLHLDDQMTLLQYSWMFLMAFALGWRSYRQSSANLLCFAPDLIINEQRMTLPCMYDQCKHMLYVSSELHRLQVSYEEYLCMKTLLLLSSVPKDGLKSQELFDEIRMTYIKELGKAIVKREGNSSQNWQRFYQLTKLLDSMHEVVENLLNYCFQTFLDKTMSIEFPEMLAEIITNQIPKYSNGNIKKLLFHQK

Structure (SMILES) | activity, negative = inhibition [1] | Potency [2] [µM]
C=CCn1c(SCC#N)nc2c(c1=O)C(C)(C)Cc1ccccc1-2 | -1.93% | > 20.6
CCOC(=O)c1c(C)n(C)c2ccc(O)c(CN3CCCCC3)c12 | 18.3% | > 20.6
COc1ccc(OC)c(NC(=O)CSC2=C(C#N)C(c3ccco3)C3=C(CCCC3=O)N2)c1 (centres undefined) | -3.42% | > 20.6
Cc1cc(N2C(=O)C(=O)/C(=C(/O)c3ccc(F)cc3)C2c2ccc(F)cc2)no1 (centres undefined) | -24.4% | > 20.6
CC1(C)Cc2c(c(N3CCOCC3)nc3sc4c(NCc5ccco5)nnnc4c23)CS1 | -26.9% | > 20.6
N#CC1=C(N)NC(SCc2ccc(F)cc2)=C(C#N)C12CCCCC2 | -24.1% | > 20.6
CCOC(=O)/C=c1\s/c(=C(\C#N)C(=O)OCC)n(-c2ccccc2)c1=O | -22.2% | > 20.6
Cn1c(NCC(O)c2ccccc2)nc2c1c(=O)n(Cc1ccc(Cl)cc1)c(=O)n2C (centres undefined) | -24.9% | > 20.6
COc1ccc(C(=O)C(CN2CCCC2)c2ccccc2)cc1 (centres undefined) | -8.3% | > 20.6
N#Cc1ccc(-c2ccc(OCC(O)Cn3nnc4ccccc43)cc2)cc1 (centres undefined) | -29.1% | > 20.6
CCOc1ccc(/C(O)=C2/C(=O)C(=O)N(c3cc(C)on3)C2c2ccc(C(=O)OC)cc2)cc1 (centres undefined) | -18.4% | > 20.6
CCCCCc1ccc(-c2ccc(=O)[nH]n2)cc1 | 13.6% | > 20.6
Fc1ccc2[nH]c3c(N4CCN(c5ccccc5)CC4)ncnc3c2c1 | -93.2% (active) | > 20.6
C=CCc1cccc(CNc2nc3ccccc3n2C(C)C)c1O | -22.2% | > 20.6
O=C(O)CCc1cc(I)c(Oc2ccc(O)c(I)c2)c(I)c1 | -5.45% | > 20.6
CN1Cc2c(N3CCOCC3)nc(SCc3ccccc3)c(C#N)c2CC1(C)C | -1.83% | > 20.6
N#C/C(=N\O)c1nc(-c2ccccc2)cs1 | 9.7% | > 20.6
CCN(CC)c1ccc2c(C)c(-c3ccc(N)cc3)c(=O)oc2c1 | 14.8% | > 20.6
CCC(=O)Oc1ccc(/C(CC)=C(\CC)c2ccc(OC(=O)CC)cc2)cc1 | -21.2% | > 20.6
Clc1ccccc1CN(Cc1ccccc1)c1ncnc2nc[nH]c12 | -10.3% | > 20.6
CN(CCCCCNC(=O)/C=N/O)Cc1ccccc1 | 9.45% | > 20.6
CC1(C)CC(=O)C2=C(C1)Oc1nc3ccccc3cc1C2C(C#N)C#N (centres undefined) | -93% (active) | > 20.6
CCOC(=O)c1[nH]c2cc3c(cc2c1NC(=O)CN1CCCCC1C)OCO3 (centres undefined) | -10.3% | > 20.6
CCOC(=O)N1CCN(c2ncnc3c2[nH]c2ccc(OC)cc23)CC1 | -22.9% | > 20.6
CCCOC(=O)CSC1=C(C#N)C(c2ccccc2OCC)C(C#N)C(=O)N1 (centres undefined) | -11.2% | > 20.6
C=CCOc1nc(-c2ccncc2)nc2ccccc12 | 12.7% | > 20.6
COC(=O)c1cccc(Nc2cc(C)nc(-c3ccccc3O)n2)c1 | -15.1% | > 20.6
